Experimental data reported in PubChem BioAssay (EPA / NIEHS).
Activity calls are given as the source filed them. The calls were made as follows: active = hit-call score of the fitted dose curve at least 0.9, where 1 is the maximum; inactive = score below 0.9.

Tests used:
[1] = BSK_CASM3C_SRB: Viability Assessment in the BioMAP Diversity Plus: CASM3C Assay (AID 2283050); conditions: primary human coronary artery smooth muscle cells;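 also: cells exposed to compound for 24 h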
[2] = read-out: Thrombomodulin, THBD (gene 7056); test: BSK_CASM3C_Thrombomodulin: BioMAP Diversity Plus: CASM3C Assay for Thrombomodulin Biomarker Activity (AID 2283051); conditions: primary human coronary artery smooth muscle cells; actives raise or lower the signal;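 also: thrombomodulin protein level measured by ELISA 24 h after dosing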
[3] = read-out: Tissue Factor, F3 (gene 2152); test: BSK_CASM3C_TissueFactor: BioMAP Diversity Plus: CASM3C Assay for Tissue Factor Biomarker Activity (AID 2283052); conditions: primary human coronary artery smooth muscle cells; actives raise or lower the signal;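 also: cell surface tissue factor protein level read by ELISA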
[4] = read-out: Interferon-gamma inducible Protein 10 (IP10), CXCL10 (gene 3627); test: BSK_hDFCGF_IP10: BioMAP Diversity Plus: hDFCGF Assay for Interferon-gamma inducible Protein 10 (IP10) Biomarker Activity (AID 2283053); conditions: primary human foreskin fibroblasts; actives raise or lower the signal
Summary of the method: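 Primary human foreskin fibroblasts exposed to chemicals for 24 h. IP-10 measured by ELISA; changes fitted bidirectionally against DMSO baseline.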

[5] = read-out: Urokinase-type plasminogen activator receptor (uPAR), PLAUR (gene 5329); test: BSK_CASM3C_uPAR: BioMAP Diversity Plus: CASM3C Assay for Urokinase-type plasminogen activator receptor (uPAR) Biomarker Activity (AID 2283054); conditions: primary human coronary artery smooth muscle cells; actives raise or lower the signal;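 also: cell-surface uPAR protein level quantified by ELISA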
[6] = read-out: Vascular cell adhesion molecule 1 (VCAM1), VCAM1 (gene 7412); test: BSK_CASM3C_VCAM1: BioMAP Diversity Plus: CASM3C Assay for Vascular cell adhesion molecule 1 (VCAM1) Biomarker Activity (AID 2283055); conditions: primary human coronary artery smooth muscle cells; actives raise or lower the signal;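 also: VCAM-1 protein level quantified by ELISA on the cells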
[7] = read-out: Collagen III, COL3A1 (gene 1281); test: BSK_hDFCGF_CollagenIII: BioMAP Diversity Plus: hDFCGF Assay for Collagen III Biomarker Activity (AID 2283056); conditions: primary human foreskin fibroblasts; actives raise or lower the signal
Summary of the method: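 ELISA readout of Collagen III in human dermal (foreskin) fibroblasts, taken 24 h post-treatment. Gain or loss relative to DMSO vehicle fitted in both directions.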

[8] = read-out: Epidermal growth factor receptor (EGFR), EGFR (gene 1956); test: BSK_hDFCGF_EGFR: BioMAP Diversity Plus: hDFCGF Assay for Epidermal growth factor receptor (EGFR) Biomarker Activity (AID 2283057); conditions: primary human foreskin fibroblasts; actives raise or lower the signal
Summary of the method: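 Primary human foreskin fibroblasts (hDFCGF system), sampled 24 h after dosing; EGFR quantified by ELISA. Bidirectional fit relative to DMSO baseline; SRB total-protein staining in parallel cultures for cytotoxicity.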

[9] = read-out: Interleukin-8 (IL8), CXCL8 (gene 3576); test: BSK_hDFCGF_IL8: BioMAP Diversity Plus: hDFCGF Assay for Interleukin-8 (IL8) Biomarker Activity (AID 2283058); conditions: primary human foreskin fibroblasts; actives raise or lower the signal
Summary of the method: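 IL-8 levels read by ELISA at 24 hours after dosing human skin fibroblast cultures. Parallel SRB staining assessed overt cytotoxicity, and gain or loss of signal was fitted against DMSO control.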

[10] = BSK_hDFCGF_Proliferation: Cell Proliferation Assessment in the BioMAP Diversity Plus: hDFCGF Assay (AID 2283059); conditions: primary human foreskin fibroblasts;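 also: curves fitted for both rise and fall of signal versus DMSO baseline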
Summary of the method: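 Sub-confluent human foreskin fibroblast cultures receive test chemical […]. Relative cell number is quantified by sulforhodamine B staining (0.1%, after 10% TCA fixation) at 560 nm, with bidirectional fitting referenced to DMSO.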

[11] = read-out: Macrophage colony-stimulating factor (MCSF), CSF1 (gene 1435); test: BSK_hDFCGF_MCSF: BioMAP Diversity Plus: hDFCGF Assay for Macrophage colony-stimulating factor (MCSF) Biomarker Activity (AID 2283060); conditions: primary human foreskin fibroblasts; actives raise or lower the signal
Summary of the method: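 M-CSF levels read by ELISA at 24 h post-dosing in human skin fibroblasts. Parallel cultures stained with SRB assessed cytotoxicity at the same time point; response fitted in both directions against the DMSO baseline.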

[12] = BSK_hDFCGF_SRB: Viability Assessment in the BioMAP Diversity Plus: hDFCGF Assay (AID 2283061); conditions: primary human foreskin fibroblasts;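 also: cells exposed to compound for 24 h before the read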
Summary of the method: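 Viability was read as total protein: after 10% TCA fixation, wells were stained with 0.1% sulforhodamine B and read at 560 nm. Primary human foreskin fibroblasts were dosed for 24 h, with bidirectional fitting versus DMSO.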

[13] = read-out: TIMP metallopeptidase inhibitor 1 (TIMP1), TIMP1 (gene 7076); test: BSK_hDFCGF_TIMP1: BioMAP Diversity Plus: hDFCGF Assay for TIMP metallopeptidase inhibitor 1 (TIMP1) Biomarker Activity (AID 2283062); conditions: primary human foreskin fibroblasts; actives raise or lower the signal
Summary of the method: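 TIMP-1 measured by ELISA 24 h after chemical dosing of primary human skin fibroblasts, with gain or loss fitted relative to DMSO. Parallel SRB staining (560 nm) monitored overt cytotoxicity.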

[14] = read-out: Monokine induced gamma interferon (MIG), CXCL9 (gene 4283); test: BSK_hDFCGF_MIG: BioMAP Diversity Plus: hDFCGF Assay for Monokine induced gamma interferon (MIG) Biomarker Activity (AID 2283063); conditions: primary human foreskin fibroblasts; actives raise or lower the signal
Summary of the method: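 Human primary foreskin fibroblasts in the hDFCGF system, exposed to test chemical for 24 h; MIG measured by ELISA. Bidirectional curve fitting against DMSO negative control as activity baseline.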

[15] = read-out: Matrix Metallopeptidase 1 (MMP1), MMP1 (gene 4312); test: BSK_hDFCGF_MMP1: BioMAP Diversity Plus: hDFCGF Assay for Matrix Metallopeptidase 1 (MMP1) Biomarker Activity (AID 2283064); conditions: primary human foreskin fibroblasts; actives raise or lower the signal
Summary of the method: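 Primary human foreskin fibroblasts in the hDFCGF system were dosed with test chemical, and MMP1 was measured by ELISA 24 h later. Values come from bidirectional curve fitting against the DMSO baseline.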

[16] = read-out: Plasminogen activator inhibitor-1 (PAI1), SERPINE1 (gene 5054); test: BSK_hDFCGF_PAI1: BioMAP Diversity Plus: hDFCGF Assay for Plasminogen activator inhibitor-1 (PAI1) Biomarker Activity (AID 2283066); conditions: primary human foreskin fibroblasts; actives raise or lower the signal
Summary of the method: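 Human foreskin fibroblast primary cells, 24 h chemical exposure; PAI-1 measured by ELISA. Bidirectional fitting relative to DMSO; parallel cultures stained with SRB for total protein to flag overt cytotoxicity.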

[17] = read-out: Intercellular Adhesion Molecule 1 (ICAM1), ICAM1 (gene 3383); test: BSK_KF3CT_ICAM1: BioMAP Diversity Plus: KF3CT Assay for Intercellular Adhesion Molecule 1 (ICAM1) Biomarker Activity (AID 2283067); conditions: primary human keratinocytes with fibroblasts; actives raise or lower the signal
Summary of the method: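 Cell-surface ICAM-1 was measured by ELISA 24 h after dosing primary human skin keratinocytes co-cultured with fibroblasts. Parallel SRB staining tracked overt cytotoxicity. Gain or loss of signal was fitted relative to DMSO.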

[18] = read-out: Interferon-gamma inducible Protein 10 (IP10), CXCL10 (gene 3627); test: BSK_KF3CT_IP10: BioMAP Diversity Plus: KF3CT Assay for Interferon-gamma inducible Protein 10 (IP10) Biomarker Activity (AID 2283068); conditions: primary human keratinocytes with fibroblasts; actives raise or lower the signal
Summary of the method: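 ELISA read-out of IP-10 after 24 h chemical dosing of human skin primary co-culture (keratinocytes, foreskin fibroblasts). Gain or loss of signal relative to DMSO, bidirectional curve fit.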

[19] = BSK_KF3CT_SRB: Viability Assessment in the BioMAP Diversity Plus: KF3CT Assay (AID 2283069); conditions: primary human keratinocytes with fibroblasts;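 also: total protein by sulforhodamine B staining as a cytotoxicity measure; read 24 h after compound addition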
Summary of the method: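 Human primary keratinocyte plus foreskin fibroblast co-culture exposed to chemicals for 24 h. Total protein measured by 0.1% sulforhodamine B staining after 10% TCA fixation, read at 560 nm; bidirectional fitting versus DMSO baseline.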

[20] = read-out: Vascular cell adhesion molecule 1 (VCAM1), VCAM1 (gene 7412); test: BSK_hDFCGF_VCAM1: BioMAP Diversity Plus: hDFCGF Assay for Vascular cell adhesion molecule 1 (VCAM1) Biomarker Activity (AID 2283065); conditions: primary human foreskin fibroblasts; actives raise or lower the signal;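 also: VCAM-1 protein level quantified by ELISA after 24 h chemical exposure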
Summary of the method: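 ELISA readout of VCAM-1 on human dermal fibroblast primary cultures, 24 h after chemical exposure. Gain or loss of signal fitted in both directions against DMSO baseline.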

Measured: AC50

CCNc1nc(Cl)nc(NC(C)(C)C)n1
not listed: [20]
inactive: all other assays above

O=C(O)C1C(C(=O)O)C2(Cl)C(Cl)=C(Cl)C1(Cl)C2(Cl)Cl (centres undefined)
not listed: [19] | [20]
inactive: all other assays above

CCOP(=S)(Oc1ccc([N+](=O)[O-])cc1)c1ccccc1 (centres undefined)
active: [2] 12.9 µM | [4] 20 µM | [7] 8.08 µM | [10] 6.37 µM | [11] 7.24 µM | [20] 7.62 µM | [16] 3.35 µM
not listed: [1] | [19]
inactive: all other assays above

CCN(CC)c1ccccc1
not listed: [20]
inactive: all other assays above

CCOC(=O)c1ccccc1C(=O)OCC
not listed: [20]
inactive: all other assays above

CCCCN(CCCC)SN(C)C(=O)Oc1cccc2c1OC(C)(C)C2
active: [1] 33.7 µM | [2] 29.1 µM | [4] 8.12 µM | [6] 13.4 µM | [7] 5.49 µM | [9] 16.2 µM | [10] 6.34 µM | [11] 7.15 µM | [12] 9.64 µM | [13] 12.4 µM | [14] 13.2 µM | [15] 12.4 µM | [16] 8.57 µM
inactive: [3] | [5] | [8] | [17] | [18]

Nc1cc2c3c(c1)C(c1ccccc1)=N[C@@H](NC(=O)c1cccnc1)C(=O)N3CC2
active: [16] 0.523 µM
not listed: [20]
inactive: all other assays above

COP(N)(=S)OC
not listed: [20]
inactive: all other assays above

Cc1ccc([N+](=O)[O-])cc1C
not listed: [19] | [20]
inactive: all other assays above

c1ccc2c(c1)Nc1ccccc1S2
active: [2] 0.542 µM | [4] 20 µM | [10] 30.4 µM | [11] 9.32 µM | [16] 29.4 µM
not listed: [20]
inactive: all other assays above

CCC(C)(C)c1ccc(O)cc1
not listed: [20]
inactive: all other assays above

c1nc[nH]n1
not listed: [19] | [20]
inactive: all other assays above

N#Cc1cc([N+](=O)[O-])ccc1N
not listed: [20]
inactive: all other assays above

CC(C)(C)c1ccccc1OP(=O)(Oc1ccccc1)Oc1ccccc1
inactive: [3] | [5] | [9] | [14] | [15] | [16] | [17] | [18]
active: [1] 5.23 µM | [2] 11.7 µM | [4] 20 µM | [6] 18.7 µM | [7] 2.83 µM | [8] 13.5 µM | [10] 15.6 µM | [11] 20 µM | [12] 25 µM | [13] 20 µM

CN(C)C(=O)Cl
not listed: [20]
inactive: all other assays above
